Data on 39 targets can be found in the supplement of paper PMC11006884.

The full data set covers some 6,500 targets. This sample favours those with a hit. About 2% of all pairs of compound and target were hits. Values without a mark were called inactive.

UniProt O94992, sequence (O94992 whole entry, looked up): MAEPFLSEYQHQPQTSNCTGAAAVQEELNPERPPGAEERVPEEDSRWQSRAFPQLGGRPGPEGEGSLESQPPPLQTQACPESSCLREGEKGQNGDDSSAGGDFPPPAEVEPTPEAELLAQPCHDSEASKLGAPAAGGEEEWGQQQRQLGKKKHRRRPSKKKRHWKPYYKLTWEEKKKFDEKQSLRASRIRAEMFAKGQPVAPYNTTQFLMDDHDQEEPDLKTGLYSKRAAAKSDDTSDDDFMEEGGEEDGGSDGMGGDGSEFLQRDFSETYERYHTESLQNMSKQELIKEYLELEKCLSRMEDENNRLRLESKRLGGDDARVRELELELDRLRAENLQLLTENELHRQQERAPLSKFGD
UniProt O75976, sequence (O75976 whole entry): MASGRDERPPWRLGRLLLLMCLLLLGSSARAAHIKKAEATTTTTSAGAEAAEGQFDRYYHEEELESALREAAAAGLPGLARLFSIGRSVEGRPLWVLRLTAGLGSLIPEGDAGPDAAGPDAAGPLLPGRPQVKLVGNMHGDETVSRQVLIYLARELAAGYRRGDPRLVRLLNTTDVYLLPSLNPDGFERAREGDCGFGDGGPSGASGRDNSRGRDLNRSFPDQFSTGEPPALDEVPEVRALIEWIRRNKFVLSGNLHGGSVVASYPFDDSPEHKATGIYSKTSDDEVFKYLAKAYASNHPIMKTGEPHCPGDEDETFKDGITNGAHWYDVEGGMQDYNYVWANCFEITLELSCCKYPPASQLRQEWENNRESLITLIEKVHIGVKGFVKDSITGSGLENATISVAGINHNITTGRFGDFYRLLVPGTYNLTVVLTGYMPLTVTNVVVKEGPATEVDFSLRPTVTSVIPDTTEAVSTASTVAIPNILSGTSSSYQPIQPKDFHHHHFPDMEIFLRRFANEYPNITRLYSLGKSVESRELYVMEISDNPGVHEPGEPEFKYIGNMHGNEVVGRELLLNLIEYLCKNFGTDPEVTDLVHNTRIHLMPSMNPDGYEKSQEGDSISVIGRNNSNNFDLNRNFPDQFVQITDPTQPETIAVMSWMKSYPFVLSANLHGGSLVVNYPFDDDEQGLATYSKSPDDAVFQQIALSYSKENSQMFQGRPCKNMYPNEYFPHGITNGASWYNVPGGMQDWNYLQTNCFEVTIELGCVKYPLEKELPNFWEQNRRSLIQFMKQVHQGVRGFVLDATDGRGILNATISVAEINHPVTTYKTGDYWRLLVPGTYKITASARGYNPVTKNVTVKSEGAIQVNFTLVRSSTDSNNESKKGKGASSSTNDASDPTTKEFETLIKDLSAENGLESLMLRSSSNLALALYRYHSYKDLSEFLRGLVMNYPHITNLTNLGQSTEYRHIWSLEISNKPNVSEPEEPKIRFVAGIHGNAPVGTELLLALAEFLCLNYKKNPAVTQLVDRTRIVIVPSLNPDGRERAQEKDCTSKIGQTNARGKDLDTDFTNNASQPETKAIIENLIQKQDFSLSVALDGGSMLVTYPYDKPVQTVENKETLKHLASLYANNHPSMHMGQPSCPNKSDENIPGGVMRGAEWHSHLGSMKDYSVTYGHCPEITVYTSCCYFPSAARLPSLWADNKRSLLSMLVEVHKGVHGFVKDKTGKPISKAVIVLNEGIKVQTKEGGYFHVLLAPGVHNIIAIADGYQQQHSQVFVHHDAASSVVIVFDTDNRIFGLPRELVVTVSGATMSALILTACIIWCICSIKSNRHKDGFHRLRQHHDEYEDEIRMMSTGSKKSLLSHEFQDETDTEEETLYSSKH
UniProt O14545, sequence (O14545 whole entry, looked up): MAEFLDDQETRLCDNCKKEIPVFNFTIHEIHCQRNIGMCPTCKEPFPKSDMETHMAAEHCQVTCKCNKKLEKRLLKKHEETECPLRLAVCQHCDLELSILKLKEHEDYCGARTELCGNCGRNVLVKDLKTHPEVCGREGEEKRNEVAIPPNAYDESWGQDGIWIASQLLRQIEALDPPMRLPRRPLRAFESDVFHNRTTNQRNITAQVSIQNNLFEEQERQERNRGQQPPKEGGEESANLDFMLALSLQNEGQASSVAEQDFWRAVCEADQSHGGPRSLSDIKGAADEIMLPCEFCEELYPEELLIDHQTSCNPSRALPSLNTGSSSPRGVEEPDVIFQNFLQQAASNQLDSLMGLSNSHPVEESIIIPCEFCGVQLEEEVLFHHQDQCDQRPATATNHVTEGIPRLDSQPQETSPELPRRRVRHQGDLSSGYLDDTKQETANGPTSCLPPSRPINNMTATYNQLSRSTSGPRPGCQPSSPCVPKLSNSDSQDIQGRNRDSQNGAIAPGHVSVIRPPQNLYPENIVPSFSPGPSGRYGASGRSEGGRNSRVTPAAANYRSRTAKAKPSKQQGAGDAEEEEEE
UniProt O15084, sequence (O15084 whole entry): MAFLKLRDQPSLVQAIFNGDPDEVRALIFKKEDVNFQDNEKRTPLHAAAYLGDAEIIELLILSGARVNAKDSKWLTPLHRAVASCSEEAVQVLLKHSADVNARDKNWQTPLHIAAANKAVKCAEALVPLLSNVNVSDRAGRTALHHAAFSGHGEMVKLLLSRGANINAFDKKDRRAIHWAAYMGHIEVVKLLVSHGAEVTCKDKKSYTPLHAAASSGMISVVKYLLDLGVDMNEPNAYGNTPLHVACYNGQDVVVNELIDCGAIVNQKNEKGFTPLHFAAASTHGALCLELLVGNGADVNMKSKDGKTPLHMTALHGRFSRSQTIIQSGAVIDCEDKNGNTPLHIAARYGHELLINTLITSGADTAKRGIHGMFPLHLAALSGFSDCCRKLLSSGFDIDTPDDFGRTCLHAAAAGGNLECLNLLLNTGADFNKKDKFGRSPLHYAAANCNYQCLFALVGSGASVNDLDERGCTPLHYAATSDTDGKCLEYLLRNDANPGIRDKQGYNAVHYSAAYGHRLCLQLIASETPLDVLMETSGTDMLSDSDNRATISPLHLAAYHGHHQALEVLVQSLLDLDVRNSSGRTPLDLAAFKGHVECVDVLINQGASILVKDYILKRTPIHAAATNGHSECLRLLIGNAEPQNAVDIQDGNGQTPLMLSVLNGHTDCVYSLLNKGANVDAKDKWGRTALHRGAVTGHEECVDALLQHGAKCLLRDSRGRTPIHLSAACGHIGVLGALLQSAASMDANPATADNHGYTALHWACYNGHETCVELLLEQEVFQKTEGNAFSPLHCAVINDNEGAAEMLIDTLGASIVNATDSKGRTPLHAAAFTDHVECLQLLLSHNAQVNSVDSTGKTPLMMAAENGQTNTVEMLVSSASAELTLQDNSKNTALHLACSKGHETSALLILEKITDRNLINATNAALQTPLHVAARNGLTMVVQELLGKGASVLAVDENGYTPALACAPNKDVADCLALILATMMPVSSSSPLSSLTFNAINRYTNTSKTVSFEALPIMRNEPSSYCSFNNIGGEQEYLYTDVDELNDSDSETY
UniProt O15067, sequence (O15067 whole entry, looked up): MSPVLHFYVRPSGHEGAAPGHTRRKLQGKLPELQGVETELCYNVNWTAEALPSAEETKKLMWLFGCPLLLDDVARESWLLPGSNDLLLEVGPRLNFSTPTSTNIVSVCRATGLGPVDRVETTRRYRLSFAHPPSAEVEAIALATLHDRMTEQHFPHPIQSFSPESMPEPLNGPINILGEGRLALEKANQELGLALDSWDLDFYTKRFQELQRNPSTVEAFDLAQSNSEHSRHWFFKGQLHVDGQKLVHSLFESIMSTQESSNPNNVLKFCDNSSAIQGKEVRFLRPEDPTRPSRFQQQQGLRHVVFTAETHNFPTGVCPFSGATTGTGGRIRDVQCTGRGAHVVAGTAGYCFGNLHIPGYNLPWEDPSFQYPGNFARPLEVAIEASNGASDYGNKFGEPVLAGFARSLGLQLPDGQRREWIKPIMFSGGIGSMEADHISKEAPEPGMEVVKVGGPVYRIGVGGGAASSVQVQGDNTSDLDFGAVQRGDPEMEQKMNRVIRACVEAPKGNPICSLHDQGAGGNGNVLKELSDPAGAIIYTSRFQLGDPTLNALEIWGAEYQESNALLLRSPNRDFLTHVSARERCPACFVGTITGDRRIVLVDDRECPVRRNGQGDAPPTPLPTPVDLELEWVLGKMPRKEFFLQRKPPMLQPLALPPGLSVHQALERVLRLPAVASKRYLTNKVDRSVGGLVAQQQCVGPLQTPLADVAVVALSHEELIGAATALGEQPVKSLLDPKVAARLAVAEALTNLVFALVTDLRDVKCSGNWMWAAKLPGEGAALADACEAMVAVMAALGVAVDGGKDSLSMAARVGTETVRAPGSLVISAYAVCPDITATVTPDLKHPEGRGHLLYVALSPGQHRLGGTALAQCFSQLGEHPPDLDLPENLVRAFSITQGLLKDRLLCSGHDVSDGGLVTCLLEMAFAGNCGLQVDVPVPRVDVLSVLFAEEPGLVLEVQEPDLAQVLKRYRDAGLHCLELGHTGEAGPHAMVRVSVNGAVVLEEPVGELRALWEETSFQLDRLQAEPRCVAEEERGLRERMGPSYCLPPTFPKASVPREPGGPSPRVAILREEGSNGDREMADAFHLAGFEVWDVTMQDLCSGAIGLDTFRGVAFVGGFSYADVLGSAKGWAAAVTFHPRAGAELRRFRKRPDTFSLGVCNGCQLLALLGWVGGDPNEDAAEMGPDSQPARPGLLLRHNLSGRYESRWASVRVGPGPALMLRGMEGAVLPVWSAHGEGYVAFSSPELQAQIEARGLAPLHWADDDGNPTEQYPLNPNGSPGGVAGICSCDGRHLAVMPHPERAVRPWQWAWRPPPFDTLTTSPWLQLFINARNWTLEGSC
UniProt O43837, sequence (O43837 whole entry, looked up): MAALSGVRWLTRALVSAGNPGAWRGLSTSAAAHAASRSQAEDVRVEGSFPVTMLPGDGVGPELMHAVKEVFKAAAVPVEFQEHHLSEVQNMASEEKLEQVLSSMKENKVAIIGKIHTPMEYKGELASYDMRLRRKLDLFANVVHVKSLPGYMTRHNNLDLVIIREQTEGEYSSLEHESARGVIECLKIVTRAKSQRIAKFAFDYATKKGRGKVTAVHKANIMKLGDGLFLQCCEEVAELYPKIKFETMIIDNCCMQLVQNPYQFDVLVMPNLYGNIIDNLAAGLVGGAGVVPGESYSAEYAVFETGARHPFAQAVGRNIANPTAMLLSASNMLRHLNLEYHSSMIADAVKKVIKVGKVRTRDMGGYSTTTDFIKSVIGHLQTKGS

Compound in this assay: COC(=O)C#Cc1ccccc1 [methyl 3-phenylpropiolate]
The experiment in a line: log2 ratio of iodoacetamide-alkyne labeling of the cysteine site, DMSO over compound (competition); higher = stronger covalent engagement of the cysteine by the compound, active = 1 or more. The note with it: 500 µM; treatment time 1 h; system: HEK293T cell lysate. A digest of the protocol:
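Reporter intensities give each cysteine's log2 competition ratio as the mean of control channels over the mean of compound channels. The samples were HEK293T lysate (2 mg/mL) given vehicle or electrophile (500 µM, 1 h, ambient temperature), then iodoacetamide alkyne (1 h), followed by click coupling to sCIP-TMT reagents, pooling, trypsin digestion overnight at 37 °C, streptavidin enrichment, acid elution, Orbitrap Eclipse LC-MS/MS with FAIMS and FragPipe quantification. Duplicate channels and three replicates were run, and cysteines quantified in only one replicate were discarded.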
Consider DENR C13 (UniProt O43583), for which the “log2 ratio of iodoacetamide-alkyne labeling” value (from here on “log2 ratio”) is 0.235.
For the target NVL C626 (UniProt O15381), the “log2 ratio” value was 0.651.
Next, IPO5 C750 (UniProt O00410): 0.168; TRIM24 C81 (UniProt O15164): 0.0661.
Next, ARHGEF11 C1500 (UniProt O15085): 0.0286; ANKRD17 C58 (UniProt O75179): 1.35 (active); HTATSF1 C462 (UniProt O43719): 1.14 (active).
As for OFD1 C581 (UniProt O75665), the “log2 ratio” value is 0.478.
Next, NPM3 C105 (UniProt O75607): 0.636.
Next, DKC1 C74 (UniProt O60832): 0.427; TBC1D4 C1277 (UniProt O60343): 0.374; IDH3B C233 (UniProt O43837): 0.394.
With UniProt O75528_C7, the “log2 ratio” value is 1.05 (active).
In the case of EIF5B C853 (UniProt O60841), the “log2 ratio” value was 1 (active).
As for STX16 C150 (UniProt O14662), the “log2 ratio” value was 0.0256.
Consider TRAFD1 C476 (UniProt O14545), for which the “log2 ratio” value was 1.55 (active).
Next, POLRMT C925 (UniProt O00411): -0.0567; SF3B1 C1059 (UniProt O75533): 0.247.
Next, FLNB C660 (UniProt O75369): 0.476; EIF3D C196 (UniProt O15371): 0.719.
Next, DVL2 C412 (UniProt O14641): 0.134; A0AVT1_C347: 2.27 (active).
For CPD C582 (UniProt O75976), the “log2 ratio” value is 0.145.
On to UniProt O75947_C101, for which the “log2 ratio” value is 0.98.
With PFAS C1285 (UniProt O15067) the figure was 1.36 (active).
Next, TIPRL C87 (UniProt O75663): 1.32 (active); ANKRD17 C210 (UniProt O75179): 0.398.
UniProt O43598_C26: the “log2 ratio” value was 0.038.
Turning to UniProt O43929_C16, the “log2 ratio” value is 0.153.
Next, ANKRD28 C701 (UniProt O15084): 0.336; RNMT C73 (UniProt O43148): 0.607; EIF3D C437 (UniProt O15371): -0.116.
As to RIPK2 C414 (UniProt O43353), the “log2 ratio” value was 1.35 (active).
With EIF5B C720 (UniProt O60841) the figure was 0.266.
With TBC1D4 C6 (UniProt O60343) the figure was 0.373; with XPO1 C164 (UniProt O14980), -0.00596; with OGT C620 (UniProt O15294), 1.35 (active).
For the target HEXIM1 C18 (UniProt O94992), the “log2 ratio” value is 0.398.
With SART1 C645 (UniProt O43290) the figure was 0.0232.
